For some of these results: Measured potencies and affinities stand elsewhere.

Holding throughout (parameters): scale not given: direction of the effect not stated beside the values
The target of test [1] is Protein translocase subunit SecA (Escherichia coli (strain K12)) (UniProt P10408). Description: Assay to Identify E. coli SecA ATPase Inhibitors. Type of test: functional. The conditions noted are these: 30 µM.
Test [2] has as its target T1, Ubiquitin-activating enzyme e1, putative (Leishmania donovani (strain BPK282A1)) (UniProt E9BSI1).
T1 sequence (whole entry): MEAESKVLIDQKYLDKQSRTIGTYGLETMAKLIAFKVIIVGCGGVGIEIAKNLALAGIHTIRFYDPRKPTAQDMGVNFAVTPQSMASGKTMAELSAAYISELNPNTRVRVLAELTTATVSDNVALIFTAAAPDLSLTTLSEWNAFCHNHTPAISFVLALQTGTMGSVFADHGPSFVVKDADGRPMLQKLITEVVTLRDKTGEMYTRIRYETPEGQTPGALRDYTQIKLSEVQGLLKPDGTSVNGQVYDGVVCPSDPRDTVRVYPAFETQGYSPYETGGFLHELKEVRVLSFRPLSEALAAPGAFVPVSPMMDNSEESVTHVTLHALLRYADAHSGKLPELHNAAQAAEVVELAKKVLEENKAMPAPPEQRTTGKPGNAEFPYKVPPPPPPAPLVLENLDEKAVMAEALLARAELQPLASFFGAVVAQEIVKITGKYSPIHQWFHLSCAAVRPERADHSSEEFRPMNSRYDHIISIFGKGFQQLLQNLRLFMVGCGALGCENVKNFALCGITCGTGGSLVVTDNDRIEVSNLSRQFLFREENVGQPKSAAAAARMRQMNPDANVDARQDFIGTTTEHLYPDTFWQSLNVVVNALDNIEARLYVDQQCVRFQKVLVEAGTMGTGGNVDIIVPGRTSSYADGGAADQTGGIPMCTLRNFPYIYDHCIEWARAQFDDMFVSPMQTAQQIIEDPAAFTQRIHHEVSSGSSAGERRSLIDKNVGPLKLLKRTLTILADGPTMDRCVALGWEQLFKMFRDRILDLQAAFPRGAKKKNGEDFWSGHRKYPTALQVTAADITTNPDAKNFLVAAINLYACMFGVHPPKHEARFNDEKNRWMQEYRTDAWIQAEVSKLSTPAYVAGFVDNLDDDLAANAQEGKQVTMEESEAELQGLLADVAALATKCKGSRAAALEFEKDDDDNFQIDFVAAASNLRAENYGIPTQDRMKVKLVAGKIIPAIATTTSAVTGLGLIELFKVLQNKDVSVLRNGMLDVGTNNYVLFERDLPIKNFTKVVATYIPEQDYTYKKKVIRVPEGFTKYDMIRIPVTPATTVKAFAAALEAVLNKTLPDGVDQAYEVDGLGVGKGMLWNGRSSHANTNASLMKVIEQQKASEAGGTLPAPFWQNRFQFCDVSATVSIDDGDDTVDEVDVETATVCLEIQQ
Description: Leishmania donovani Ubiquitin Activating Enzyme (LdE1). Type of test: functional. The conditions noted are these: 30 µM.

For test [3], the target named is AMP-activated protein kinase, AMPK (Homo sapiens) (UniProt P54646+O43741+P54619+Q9UGJ0+Q9Y478+Q13131+Q9UGI9). Description: AMP-dependent Kinase enzyme assay. An in vitro enzyme assay that detects ADP turnover that is directly proportional to AMPK activity. This uses naive AMPK that is activated during the assay with MK-8722. The conditions noted are these: 30 µM. Type of test: functional.

The target in test [4] is Sialic acid-binding Ig-like lectin 9 (Homo sapiens) (UniProt Q9Y336). Briefly: Hs-Siglec9 ALPHAscreen SOP 20170721. The settings on record: 10 µM.
Sequence of Sialic acid-binding Ig-like lectin 9 (Homo sapiens) (Q9Y336 whole entry): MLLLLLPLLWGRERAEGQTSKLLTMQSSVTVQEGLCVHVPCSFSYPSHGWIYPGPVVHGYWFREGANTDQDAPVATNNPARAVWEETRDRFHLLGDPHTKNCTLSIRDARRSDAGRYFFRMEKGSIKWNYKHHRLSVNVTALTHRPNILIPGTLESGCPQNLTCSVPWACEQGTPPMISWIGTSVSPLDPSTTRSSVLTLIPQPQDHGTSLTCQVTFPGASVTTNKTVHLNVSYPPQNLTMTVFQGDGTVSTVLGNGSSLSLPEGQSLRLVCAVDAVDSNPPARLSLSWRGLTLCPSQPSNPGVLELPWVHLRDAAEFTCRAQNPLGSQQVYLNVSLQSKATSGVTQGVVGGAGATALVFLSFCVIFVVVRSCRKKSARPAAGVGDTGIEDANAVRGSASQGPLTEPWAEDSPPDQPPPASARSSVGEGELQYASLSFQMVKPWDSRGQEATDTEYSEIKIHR
Test [5] concerns Trypanosoma cruzi. Description: Trypanosoma cruzi phosphomannomutase and mannose-1-phosphate guanylyltransferase assay. The test is classed as functional. The conditions noted are these: 10 µM.
Test [6] deals with T2, Arginase-2, mitochondrial (Homo sapiens) (UniProt P78540).
T2 sequence (whole entry): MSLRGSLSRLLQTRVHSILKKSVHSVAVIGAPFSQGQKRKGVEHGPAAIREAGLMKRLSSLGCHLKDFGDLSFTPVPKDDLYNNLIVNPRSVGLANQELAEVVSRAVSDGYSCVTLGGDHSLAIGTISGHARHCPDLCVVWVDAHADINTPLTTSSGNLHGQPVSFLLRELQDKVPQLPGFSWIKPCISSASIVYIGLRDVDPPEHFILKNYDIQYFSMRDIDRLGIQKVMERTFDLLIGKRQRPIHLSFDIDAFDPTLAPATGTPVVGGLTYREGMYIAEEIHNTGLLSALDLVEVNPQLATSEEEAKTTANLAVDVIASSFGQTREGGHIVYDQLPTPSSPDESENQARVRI
Briefly: in vitro enzyme assay to detect the production of urea directly proportional to the activity of Arginase II. Note: in the data most compounds retested in dose-response had high values. The test is classed as functional. The settings on record: 33.3 µM.

Test [7] deals with T3, Proteasome subunit beta (Trypanosoma cruzi) (UniProt O96673).
T3 sequence (whole entry): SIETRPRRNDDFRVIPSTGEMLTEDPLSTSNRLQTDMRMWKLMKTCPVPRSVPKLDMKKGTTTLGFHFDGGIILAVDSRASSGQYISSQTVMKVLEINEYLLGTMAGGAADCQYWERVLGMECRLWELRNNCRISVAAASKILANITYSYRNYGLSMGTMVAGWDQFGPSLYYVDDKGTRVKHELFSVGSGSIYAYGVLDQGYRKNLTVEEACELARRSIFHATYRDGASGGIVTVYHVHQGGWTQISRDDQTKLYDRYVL
Description: Trypanosoma cruzi proteasome chymotrypsin-like activity (TcProtChymo) assay. Note: in the data most compounds retested in dose-response had high values. Type of test: functional. The settings on record: 9.37 µM.

The species entered for test [8] is Homo sapiens. Description: To identify inhibition of the IFN signalling (Jak-Stat) pathway via expression of an eGFP reporter gene under the control of an IFN-stimulated response element (ISRE) containing MxA promoter. The conditions noted are these: 30 µM. Type of test: functional.
Test [9] deals with T4, Tyrosyl-tRNA synthetase, putative (Trypanosoma cruzi (strain CL Brener)) (UniProt Q4DSP6).
T4 sequence (whole entry): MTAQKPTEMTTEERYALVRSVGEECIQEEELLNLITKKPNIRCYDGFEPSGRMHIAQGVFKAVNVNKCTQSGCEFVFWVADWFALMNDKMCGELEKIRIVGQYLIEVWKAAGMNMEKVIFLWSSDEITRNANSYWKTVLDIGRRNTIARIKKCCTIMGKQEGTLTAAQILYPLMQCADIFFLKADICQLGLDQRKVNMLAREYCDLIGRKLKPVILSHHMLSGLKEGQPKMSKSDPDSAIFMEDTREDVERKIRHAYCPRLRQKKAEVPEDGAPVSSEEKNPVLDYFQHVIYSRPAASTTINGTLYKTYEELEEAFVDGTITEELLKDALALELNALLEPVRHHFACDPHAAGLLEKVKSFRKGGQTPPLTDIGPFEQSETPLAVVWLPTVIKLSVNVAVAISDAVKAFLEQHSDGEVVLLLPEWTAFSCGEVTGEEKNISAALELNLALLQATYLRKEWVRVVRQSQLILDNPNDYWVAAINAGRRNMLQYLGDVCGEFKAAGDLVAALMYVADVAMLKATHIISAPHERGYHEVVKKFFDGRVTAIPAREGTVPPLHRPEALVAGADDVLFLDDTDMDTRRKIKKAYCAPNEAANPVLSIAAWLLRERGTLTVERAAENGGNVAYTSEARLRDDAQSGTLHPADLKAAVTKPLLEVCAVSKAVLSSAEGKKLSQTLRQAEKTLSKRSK
Description: Trypanosoma cruzi tyrosyl tRNA synthetase (TcYRS) _High Tyrosine SOP. Note: in the data most compounds retested in dose-response had high values. The test is classed as functional. The settings on record: 30 µM.

The target of test [10] is T4, Tyrosyl-tRNA synthetase, putative (Trypanosoma cruzi (strain CL Brener)). Description: Trypanosoma cruzi tyrosyl tRNA synthetase (TcYRS) SOP. Type of test: functional. The settings on record: 30 µM.
Test [11] deals with Chromo domain-containing protein 1 (Saccharomyces cerevisiae (strain ATCC 204508 / S288c) (Baker's yeast)) (UniProt P32657). Description: ScCHD-1 Enzyme Inhibition Assay. Note: in the data most compounds retested in dose-response had high values. The test is classed as functional. The settings on record: 30 µM.
Sequence of Chromo domain-containing protein 1 (Saccharomyces cerevisiae (strain ATCC 204508 / S288c) (Baker's yeast)) (P32657 whole entry, the tested form may be a part): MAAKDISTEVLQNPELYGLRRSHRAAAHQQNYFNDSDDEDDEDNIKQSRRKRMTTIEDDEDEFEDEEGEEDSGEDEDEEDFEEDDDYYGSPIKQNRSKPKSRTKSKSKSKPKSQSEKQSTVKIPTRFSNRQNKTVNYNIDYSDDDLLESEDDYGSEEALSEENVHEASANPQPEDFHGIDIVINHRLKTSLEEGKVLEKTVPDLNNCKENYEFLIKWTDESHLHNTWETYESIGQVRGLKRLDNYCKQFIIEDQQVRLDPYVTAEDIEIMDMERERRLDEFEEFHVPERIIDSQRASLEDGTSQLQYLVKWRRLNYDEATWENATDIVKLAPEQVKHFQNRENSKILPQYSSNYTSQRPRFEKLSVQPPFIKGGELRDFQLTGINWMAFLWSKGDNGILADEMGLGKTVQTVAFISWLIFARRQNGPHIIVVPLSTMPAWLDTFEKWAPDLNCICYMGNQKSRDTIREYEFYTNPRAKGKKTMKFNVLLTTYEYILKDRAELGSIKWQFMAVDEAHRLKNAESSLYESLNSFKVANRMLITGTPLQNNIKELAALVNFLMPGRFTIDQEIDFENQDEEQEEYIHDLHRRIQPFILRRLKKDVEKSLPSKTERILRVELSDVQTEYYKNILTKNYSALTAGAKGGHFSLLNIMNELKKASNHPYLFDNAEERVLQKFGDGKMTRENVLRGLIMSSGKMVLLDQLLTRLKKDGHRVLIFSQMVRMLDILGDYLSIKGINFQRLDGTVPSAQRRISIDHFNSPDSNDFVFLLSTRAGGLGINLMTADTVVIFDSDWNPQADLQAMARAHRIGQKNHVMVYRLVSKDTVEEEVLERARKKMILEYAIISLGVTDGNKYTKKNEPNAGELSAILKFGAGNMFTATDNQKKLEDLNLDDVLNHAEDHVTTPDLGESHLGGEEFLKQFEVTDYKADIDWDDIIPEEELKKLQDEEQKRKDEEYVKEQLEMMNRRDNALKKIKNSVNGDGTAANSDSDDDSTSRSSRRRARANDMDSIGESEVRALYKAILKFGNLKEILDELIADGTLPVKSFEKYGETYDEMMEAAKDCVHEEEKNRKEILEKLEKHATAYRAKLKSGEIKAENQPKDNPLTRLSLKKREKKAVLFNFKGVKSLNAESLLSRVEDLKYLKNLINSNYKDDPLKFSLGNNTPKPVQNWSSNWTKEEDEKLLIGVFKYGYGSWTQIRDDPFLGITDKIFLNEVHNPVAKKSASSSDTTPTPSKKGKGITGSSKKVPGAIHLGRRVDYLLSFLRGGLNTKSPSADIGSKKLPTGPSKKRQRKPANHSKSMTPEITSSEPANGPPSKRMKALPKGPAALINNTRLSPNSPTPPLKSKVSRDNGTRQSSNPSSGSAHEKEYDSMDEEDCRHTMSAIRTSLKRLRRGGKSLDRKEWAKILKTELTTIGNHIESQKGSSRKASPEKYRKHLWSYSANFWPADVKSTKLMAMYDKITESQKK

Sequence of Protein translocase subunit SecA (Escherichia coli (strain K12)) (P10408 whole entry): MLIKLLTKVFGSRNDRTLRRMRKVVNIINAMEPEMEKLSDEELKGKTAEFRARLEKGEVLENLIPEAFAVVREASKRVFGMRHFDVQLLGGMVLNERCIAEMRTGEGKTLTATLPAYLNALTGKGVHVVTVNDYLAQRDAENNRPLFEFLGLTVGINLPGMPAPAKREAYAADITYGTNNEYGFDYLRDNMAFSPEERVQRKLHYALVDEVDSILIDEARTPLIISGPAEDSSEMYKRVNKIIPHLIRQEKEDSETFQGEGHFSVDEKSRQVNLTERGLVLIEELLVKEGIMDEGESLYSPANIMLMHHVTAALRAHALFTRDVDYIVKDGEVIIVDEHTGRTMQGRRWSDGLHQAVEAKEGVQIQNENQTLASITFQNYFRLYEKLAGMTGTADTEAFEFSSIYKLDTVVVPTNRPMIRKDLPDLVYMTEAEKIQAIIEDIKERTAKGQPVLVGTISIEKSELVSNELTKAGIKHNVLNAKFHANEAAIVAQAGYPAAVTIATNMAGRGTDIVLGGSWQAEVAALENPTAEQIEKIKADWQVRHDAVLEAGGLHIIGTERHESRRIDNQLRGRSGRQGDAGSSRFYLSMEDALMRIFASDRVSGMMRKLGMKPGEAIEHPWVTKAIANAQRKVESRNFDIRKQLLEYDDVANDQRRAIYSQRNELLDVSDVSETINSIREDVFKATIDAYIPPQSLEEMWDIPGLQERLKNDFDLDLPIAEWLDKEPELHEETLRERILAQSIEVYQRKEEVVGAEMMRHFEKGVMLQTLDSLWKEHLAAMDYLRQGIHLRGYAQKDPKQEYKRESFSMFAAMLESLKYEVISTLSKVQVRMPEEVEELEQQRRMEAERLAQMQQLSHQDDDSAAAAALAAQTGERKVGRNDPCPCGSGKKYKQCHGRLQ

Regarding `COCC(O)CNC(=O)c1cnc(-c2ccccc2)nc1O` (stereo unspecified), the Percent Effect in test [1] was 2.38%; in test [2] it was 8.11%; in test [3] it was -5.21%; in test [4] it was 5.6%; in test [5], 3.28%; in test [6], -0.476%. Also, the Percent Effect was 8.97% in [7]; 13.5% in [8]; 8.99% in test [9]; 19.5% in test [10]; -0.825% in test [11].

Turning to `Cc1ccc2c(c1)c(CNC(=O)C1CCN(C(C)C)CC1)nn2C`, the Percent Effect is 2.34% in [1]; 5.41% in test [2]; -3.84% in test [3]; -0.447% in test [4]; -0.579% in test [5]; -2.38% in [6]. Also, the Percent Effect in test [7] was 12.9%; in test [8] it was -16.3%; in [9], 4.76%; in test [10], 14.6%; in test [11] it was -3.28%.

For the compound `Cc1cc(C2CCCN(C(=O)c3ccc(C)[nH]c3=O)C2)n[nH]1` (stereo unspecified), the Percent Effect was 1.38% in [1]; 0% in test [2]; -0.306% in [3]; 6.13% in test [4]; -1.04% in test [5]; -0.401% in [6]. For the same compound, the Percent Effect was 1.08% in [7]; -7.96% in [8]; 3.45% in test [9]; -1.24% in test [10]; 4.03% in test [11].

With `O=C1COc2ccc(C(=O)NS(=O)(=O)c3ccc(F)cc3F)cc2N1`, the Percent Effect in test [1] is -2.51%; in test [2], -7.89%; in test [3] it was 6.3%; in [4], -2.06%; in [5], 2.15%; in test [6], -4.32%. For the same compound, the Percent Effect in [7] is -1.78%; in test [8] it was -9.03%; in test [9], 4.43%; in test [10] it was 3.7%; in test [11], 6.46%.

Take `CCc1nccn1C1CCCN(C(=O)c2cn3c(C)cccc3n2)C1` (stereo unspecified): the Percent Effect is -5.71% in [1]; 10.5% in test [2]; -0.577% in test [3]; 8.35% in test [4]; 3.6% in test [5]; -9.47% in test [6]. Also, the Percent Effect was 6.04% in test [7]; -0.411% in [8]; 3.19% in test [9]; 15.6% in test [10]; -1.12% in [11].

`Cc1cc(C(=O)N2CCc3nnc(N)cc3C2)c(C)n1C1CC1`: the Percent Effect in test [1] was -4.88%; in [2], 8.86%; in [3], -10.1%; in test [4] it was 0.435%; in test [5], -1.95%; in test [6], -3.23%. Moreover, the Percent Effect in test [7] is 20.1%; in test [8] it was 2.81%; in test [9], 7.29%; in [10] it was 17.7%; in [11], -16.9%.

Take `CC(Cn1cccn1)NC(=O)NCc1ccc(S(N)(=O)=O)cc1` (stereo unspecified): the Percent Effect was -1.8% in test [1]; 15.6% in test [2]; 6.57% in test [3]; -7.88% in [4]; -1.27% in [5]; -1.05% in test [6]. The Percent Effect is 13.7% in test [7]; 6% in [8]; 9.52% in [9]; 23.5% in test [10]; -18.9% in [11].

In the case of `CNC(=O)C1(c2cnccn2)CCCN1C(=O)c1ccn(C)n1` (stereo unspecified), the Percent Effect in test [1] is -5.86%; in test [2], 6.76%; in [3] it was 3.23%; in [4] it was -2.02%; in test [5], 0.593%; in test [6], -1.16%. The Percent Effect in test [7] is 1.4%; in test [8], 7.86%; in test [9], 4.3%; in test [10], 74%; in test [11] it was -22%.

As to `CCc1nnc2n1CCN(CC(=O)Nc1cc(C(C)(C)C)nn1C)C2`, the Percent Effect in test [1] was -1.62%; in [2], 5.26%; in test [3] it was 1.91%; in [4] it was 0.565%; in test [5] it was -3.38%; in test [6] it was 4.6%. Moreover, the Percent Effect was found to be 2.17% in test [7]; 2.83% in test [8]; 3.43% in [9]; 9.76% in test [10]; 2.88% in test [11].

Turning to `CCn1cc(NC(=O)NCC(c2cccc(F)c2)N(C)C)cn1` (stereo unspecified), the Percent Effect was 0.401% in test [1]; 13.2% in test [2]; 0.674% in [3]; 6.49% in [4]; -0.752% in test [5]; 0.383% in test [6]. Further, the Percent Effect in [7] is 4.68%; in [8] it was -12.5%; in test [9], 11.3%; in [10], 21.9%; in [11] it was -5.78%.

Regarding `Cc1ccc([C@@H]2CN(S(=O)(=O)N(C)C)C[C@H]2N(C)C)cc1`, the Percent Effect in test [1] was -5.32%; in test [2], 13.5%; in test [3], -7.05%; in [4], 37%; in [5], 3.42%; in test [6] it was 45.9%. For the same compound, the Percent Effect in test [7] is 8.84%; in test [8], -3.64%; in test [9], 4.3%; in [10], 11.1%; in test [11], -14.3%.

The record behind these values is ChEMBL document CHEMBL3988442, “University of Dundee, Small-Polar-MMV Screening Library” (2021).
